ADAM10 inh = inhibitors of human ADAM10. recombinant ADAM10, EDANS/DABCYL FRET peptide cleavage, 3 h. inhibition, % at 7 µM. AID 720582. hit rate 0.62% among 370,000. O14672;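 active = inhibition above a per-campaign cutoff equal to the mean of compounds falling between control-based bounds plus 3 SD, cut at about 20% in these data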
Target sequence (O14672 214-748 limits assumed): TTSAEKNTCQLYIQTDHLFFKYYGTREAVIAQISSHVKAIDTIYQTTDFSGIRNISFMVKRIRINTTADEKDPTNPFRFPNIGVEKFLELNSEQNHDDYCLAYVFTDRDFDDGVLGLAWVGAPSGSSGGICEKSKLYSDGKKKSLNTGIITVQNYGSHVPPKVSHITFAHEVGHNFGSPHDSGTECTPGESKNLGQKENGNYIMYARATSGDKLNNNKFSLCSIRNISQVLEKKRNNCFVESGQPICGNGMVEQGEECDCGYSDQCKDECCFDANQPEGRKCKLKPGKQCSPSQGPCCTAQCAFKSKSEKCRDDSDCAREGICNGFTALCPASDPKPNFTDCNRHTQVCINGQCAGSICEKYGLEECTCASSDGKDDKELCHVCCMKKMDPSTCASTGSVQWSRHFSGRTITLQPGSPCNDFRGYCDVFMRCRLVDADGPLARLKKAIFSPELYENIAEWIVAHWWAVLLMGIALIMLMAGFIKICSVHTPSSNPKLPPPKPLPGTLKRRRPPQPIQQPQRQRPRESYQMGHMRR
sPLA2-III inh = Blocks human group III sPLA2 activity | Q9NZ20 | QFRET BODIPY PC-A2 liposome hydrolysis, fluorescence | inhibition, % at 12.2 µM | hit rate 0.56% among 370,000 | AID 743126;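 active = inhibition above mean plus 3 SD of compounds lying within the high and low control bounds, cut at about 19% in these data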
ADAM17 inh = ADAM17 inhibition, QFRET primary screen. P78536. inhibition, % at 6.95 µM. hit rate 0.83% among 370,000. recombinant ADAM17, EDANS/DABCYL FRET peptide cleavage;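 active = inhibition above the mean of compounds lying between control limits plus 3 SD, set per campaign, cut at about 8.5% in these data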
PLCb3 inh = blocks human PLC-beta3 enzyme activity; Q01970; Purified PLC-beta3, fluorogenic substrate, fluorescence; inhibition, % at 12.2 µM; hit rate 0.18% among 370,000; AID 720704; in the data active = inhibition above about 11%
PLCg1 inh = inhibitors of human phospholipase C gamma1 | P19174 | purified PLC-gamma1, fluorogenic substrate, fluorescence | inhibition, % at 12.2 µM | hit rate 0.84% among 370,000; in the data active = inhibition above about 9.5%
proKLK7 act = activators of human kallikrein-7 zymogen. P49862. purified proKLK7, EDANS-DABCYL substrate fluorescence; 100% is mature enzyme control, 0% vehicle. activation, % at 7 µM. hit rate 0.9% among 370,000;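 active = activation above the mean of all tested compounds plus 3 SD, computed per campaign excluding outliers beyond control limits, cut at about 13% in these data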
ADAM10 confirm = human ADAM10 inhibition, confirmation. hit rate 1% among 2,100. ADAM10 QFRET peptide cleavage, EDANS fluorescence. shares compounds with ADAM10 inh. inhibition, % at 6.95 µM;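 active = inhibition above about 20% chosen separately for each screening run, limit read from the data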
ADAM17 counter = counter-screen for ADAM10 exosite inhibitors: inhibitors of human ADAM17 | AID 743214 | hit rate 0.5% among 2,100 | ADAM17 QFRET peptide cleavage, EDANS fluorescence | shares compounds with ADAM10 inh | inhibition, % at 6.95 µM;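 active = mean triplicate inhibition above the solvent-only control wells' mean plus 3 SD, cut at about 12% in these data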
ADAM10 counter = ADAM10 inhibition, counter-screen for ADAM17 exosite hits | shares compounds with ADAM17 inh | recombinant ADAM10, EDANS/DABCYL FRET peptide cleavage, 3 h | inhibition, % at 6.95 µM | hit rate 47% among 2,900 | AID 743256;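 active = mean inhibition over the triplicate runs exceeds the activity threshold set in the earlier primary screen, cut at about 20% in these data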
ADAM17 confirm = human ADAM17 inhibition, confirmation. shares compounds with ADAM17 inh. inhibition, % at 6.95 µM. recombinant ADAM17, EDANS/DABCYL QFRET peptide cleavage. hit rate 65% among 2,900;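 active = mean inhibition across replicates above the hit cutoff set in the primary screen, cut at about 8.5% in these data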
Large screens that a line does not name were inactive (follow-up assays come after a bar, where shown). The list is not random: actives were taken first. Their share in the collection is about 3.4%.

CC[C@@]12C(=O)N(c3cccc(Br)c3)C(=O)N1[C@H](c1ccc(F)cc1)[C@@H]1C(=O)N(C3CCCCC3)C(=O)[C@@H]12	ADAM10 inh 25.6, ADAM17 inh 10.7 | ADAM10 confirm inactive | ADAM17 counter inactive | ADAM10 counter 19.9 | ADAM17 confirm 14.2
COc1ccc(Nc2oc(COc3cccc(C)c3)nc2C#N)cc1	ADAM10 inh 30, ADAM17 inh 10 | ADAM10 confirm inactive | ADAM17 counter inactive | ADAM10 counter 21 | ADAM17 confirm 13
NS(=O)(=O)c1ccc(Sc2ccc3c(c2)CCC3)nc1	none
CCc1cc2c(nc1CC)CCCN2S(=O)(=O)c1cccs1	none
CCCNC(=O)C1(C)CCCN(C(=O)c2ccc(C)c(F)c2)C1 (stereo unspecified)	none
O=C1CC(N(CCc2ccccc2)C(=S)Nc2ccccc2)C(=O)N1c1ccc(Br)cc1 (stereo unspecified)	ADAM10 inh 34.6, ADAM17 inh 17.3 | ADAM10 confirm inactive | ADAM17 counter inactive | ADAM10 counter 45.6 | ADAM17 confirm 21.9
CON(Cc1ccccc1)S(=O)(=O)c1ccccc1Br	none
O=C(Cn1cnc([N+](=O)[O-])c1)Nc1cc(Oc2ccc(Cl)cc2Cl)cc([N+](=O)[O-])c1	ADAM10 inh 23.2, ADAM17 inh 9.5 | ADAM10 confirm inactive | ADAM17 counter inactive | ADAM10 counter 33.2 | ADAM17 confirm 17.3
Cc1ccc(NC(=O)c2c(C(F)(F)F)nn(C)c2SCc2cccc(C(F)(F)F)c2)cc1C	ADAM10 inh 37.0, ADAM17 inh 14.2 | ADAM10 confirm inactive | ADAM17 counter inactive | ADAM10 counter 45.2 | ADAM17 confirm 24.8
Cc1cc(C)c(C(=O)COC(=O)c2c(C)noc2C)cc1C	none
O=C(NCCc1c[nH]c2ccccc12)c1ccc(Sc2ccccc2Cl)c([N+](=O)[O-])c1	ADAM10 inh 23, ADAM17 inh 9.1 | ADAM10 confirm inactive | ADAM17 counter inactive | ADAM10 counter 27 | ADAM17 confirm 19
Cc1cccc(C)c1N(CC(=O)Nc1cc(Cl)ccc1Oc1ccccc1)S(C)(=O)=O	ADAM10 inh 30.3, ADAM17 inh 8.8 | ADAM10 confirm inactive | ADAM17 counter inactive | ADAM10 counter 26.4 | ADAM17 confirm 15.7
CN(C)c1ccc(NC(=O)c2cn(-c3ccccc3)nc2-c2cccs2)cc1	ADAM10 inh 28, ADAM17 inh 13 | ADAM10 confirm inactive | ADAM17 counter inactive | ADAM10 counter inactive | ADAM17 confirm 9.7
COc1cc(OC)nc(NC(C)=O)n1	none
Cc1ccc(S(=O)(=O)N2CCOCC2)cc1NC(=O)COC(=O)CSc1ccc(Br)cc1C	ADAM10 inh 21, ADAM17 inh 13 | ADAM10 confirm inactive | ADAM17 counter inactive | ADAM10 counter 20 | ADAM17 confirm 11
COc1ccc(Cl)cc1NC(=S)NCCc1c[nH]c2ccccc12	ADAM10 inh 22, ADAM17 inh 10 | ADAM10 confirm inactive | ADAM17 counter inactive | ADAM10 counter 36 | ADAM17 confirm 21
Cc1ccc(NC(=O)COC(=O)/C=C/c2cccc(Cl)c2)cc1S(=O)(=O)N1CCOCC1	ADAM10 inh 29.4, ADAM17 inh 9.5 | ADAM10 confirm inactive | ADAM17 counter inactive | ADAM10 counter 26.2 | ADAM17 confirm 15.4
CC(Oc1ccccc1)C(=O)Nc1nnc(C2CCCCC2)s1 (stereo unspecified)	none
Cc1ccc(S(=O)(=O)Nc2nc(C)c(NC(=O)Nc3ccc(Cl)cc3Cl)s2)cc1	none
COc1cc([N+](=O)[O-])ccc1NC(=O)CCCOc1cccc(C)c1C	ADAM10 inh 21.7, ADAM17 inh 11.8 | ADAM10 confirm inactive | ADAM17 counter inactive | ADAM10 counter inactive | ADAM17 confirm 10.5
COc1ccc(/C=N/NC(=O)c2nc(Cl)c(Cl)c(N)c2Cl)cc1COc1ccc(F)cc1F	none
C[C@@H]1COc2cc(Br)ccc2S(=O)(=O)N1Cc1cn(Cc2ccccc2)nn1	none
N#Cc1ccc2nc(-c3ccc(CN4CCC(c5nc6ccccc6[nH]5)CC4)cc3)c(-c3ccccc3)nc2c1	none
O=C(CN1CCN(S(=O)(=O)c2ccc(Br)cc2)CC1)N/N=C/c1ccc(Cl)c([N+](=O)[O-])c1	ADAM10 inh 26, ADAM17 inh 11 | ADAM10 confirm inactive | ADAM17 counter inactive | ADAM10 counter 26 | ADAM17 confirm 14
COc1ccc(-n2ncc(S(=O)(=O)c3ccccc3)c2-c2ccc(Cl)cc2)cc1	none
COc1ccc(CCNC(=O)CC(=O)N/N=C/c2ccc(Br)cc2)cc1OC	none
CC[C@]12c3[nH]c4cc(CCC(=O)N(C)C)ccc4c3CCN1C(=O)[C@@H](CC(=O)NCCCOC)C[C@@H]2C(=O)N1CCN(C(=O)C2CC2)CC1	none
CC(C)(C(=O)N1CCC1(C)C(=O)NC1Cc2ccccc2C1)c1ccccc1 (stereo unspecified)	none
CCc1nc(N=C(N)N)nc2ccccc12	none
CCN1C(=O)[C@H]2[C@@H](c3ccc(C(F)(F)F)cc3)N[C@]3(CCCN(Cc4ccc(OC)cc4)C3=O)[C@H]2C1=O	none
COc1ccc(OC)c(-c2csc(NC(=O)CSc3ccc([N+](=O)[O-])cc3)n2)c1	ADAM10 inh 23, ADAM17 inh 11 | ADAM10 confirm inactive | ADAM17 counter inactive | ADAM10 counter 29 | ADAM17 confirm 13
O=C(c1ccc(Cl)cc1)N1CCC(O)(CSc2ccc(Cl)cc2Cl)CC1	ADAM10 inh 27, ADAM17 inh 9.4 | ADAM10 confirm inactive | ADAM17 counter inactive | ADAM10 counter 27 | ADAM17 confirm 11
CC(NC(=O)c1ccc(C(=O)c2ccccc2)cc1)c1ccc(S(N)(=O)=O)cc1 (stereo unspecified)	none

Screening results deposited in PubChem by The Scripps Research Institute Molecular Screening Center.
